Source: PubChem BioAssay
Inconclusive results are not listed. The source made the active and inactive calls.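 The calls were made as follows, unless noted: active = viability at or below 10% of carrier control in both of two separate runs; inconclusive = viability at or below 10% in only one of the two runs; inactive = the rest.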

Legend:
[1] = Her2 expression decrease, cell viability multiplex – SKBR3 breast tumor cells, AlphaScreen, ATP viability, primary screen (AID 461;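 active = Her2 level under about 52% in both replicate screens, with viability over 70% of control, limit read from the data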;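 as to Her2 level: lower value means less Her2 protein in the cells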;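 as to viability: percent of carrier control wells set as 100% viability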); conditions: SKBR3 Her2 protein level, 18-24 h, measured here: SKBR3 viability, ATP luminescence, at 10 µM
[2] = target: Receptor tyrosine-protein kinase erbB-2 (Homo sapiens) (UniProt P04626); test: as above; conditions: 18-24 h, at 10 µM, stronger effect = lower value
Receptor tyrosine-protein kinase erbB-2 (Homo sapiens), sequence (P04626 whole entry, looked up): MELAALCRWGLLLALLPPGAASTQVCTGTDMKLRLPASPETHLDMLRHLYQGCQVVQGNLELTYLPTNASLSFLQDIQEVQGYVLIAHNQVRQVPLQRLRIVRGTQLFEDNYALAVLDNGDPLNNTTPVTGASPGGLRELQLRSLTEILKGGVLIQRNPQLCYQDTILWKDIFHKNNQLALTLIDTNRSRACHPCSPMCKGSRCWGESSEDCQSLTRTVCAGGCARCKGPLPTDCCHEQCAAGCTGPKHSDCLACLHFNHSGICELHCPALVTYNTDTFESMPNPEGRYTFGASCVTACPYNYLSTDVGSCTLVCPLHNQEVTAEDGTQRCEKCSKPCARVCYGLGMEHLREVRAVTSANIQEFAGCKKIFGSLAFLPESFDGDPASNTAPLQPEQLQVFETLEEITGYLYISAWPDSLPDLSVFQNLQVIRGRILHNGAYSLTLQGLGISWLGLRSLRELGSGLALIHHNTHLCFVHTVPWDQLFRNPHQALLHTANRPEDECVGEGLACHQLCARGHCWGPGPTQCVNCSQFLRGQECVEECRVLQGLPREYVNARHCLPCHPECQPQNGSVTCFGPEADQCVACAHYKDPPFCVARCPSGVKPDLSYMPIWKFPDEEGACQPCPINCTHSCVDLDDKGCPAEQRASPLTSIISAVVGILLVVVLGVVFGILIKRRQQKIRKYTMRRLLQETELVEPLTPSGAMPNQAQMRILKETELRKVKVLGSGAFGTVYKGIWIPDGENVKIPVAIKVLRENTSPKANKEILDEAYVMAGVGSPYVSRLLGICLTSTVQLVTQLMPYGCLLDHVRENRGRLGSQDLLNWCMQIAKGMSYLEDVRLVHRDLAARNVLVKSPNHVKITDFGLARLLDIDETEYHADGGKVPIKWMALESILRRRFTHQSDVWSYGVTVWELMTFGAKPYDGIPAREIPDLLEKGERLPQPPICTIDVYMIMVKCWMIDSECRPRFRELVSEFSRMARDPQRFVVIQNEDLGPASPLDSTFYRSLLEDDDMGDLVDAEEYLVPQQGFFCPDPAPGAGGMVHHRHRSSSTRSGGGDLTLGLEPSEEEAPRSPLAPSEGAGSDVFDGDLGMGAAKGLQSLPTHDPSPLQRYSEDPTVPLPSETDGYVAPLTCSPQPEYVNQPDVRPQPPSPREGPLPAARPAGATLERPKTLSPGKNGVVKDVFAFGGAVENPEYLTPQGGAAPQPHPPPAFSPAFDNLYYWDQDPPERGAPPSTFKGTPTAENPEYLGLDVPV

[3] = reduced viability of SK-BR-3 breast cancer cells – cell-based, 24 h, human, pilot screen (AID 572); conditions: SK-BR-3 viability, CellTiter-Glo luminescence, at 10 µM, stronger effect = lower value;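 also: compound exposure lasted between 18 and 24 h rather than exactly 24 h; 100% = carrier-treated control wells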
[4] = HUVEC growth inhibition – cell-based, human, primary screen (AID 575;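 active = viability at or below 30% in both replicate assays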;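 also: 100% = median of untreated cell wells with 0.1% DMSO on each plate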); conditions: HUVEC proliferation, CellTiter-Glo luminescence, 72 h; at 10 µM; stronger effect = lower value
[5] = H69AR cell proliferation blockers – human, duplicate replicates, primary screen (AID 580;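 active = viability at or under a set limit in both replicates, limit being median viability minus 3 SD, cut at about 48% in these data, passing the limit was not always enough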;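 also: 100% = mean luminescence of untreated wells and 0% = no signal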); conditions: H69AR lung tumor cells viability, ATP luminescence, 72 h; at 10 µM; stronger effect = lower value
[6] = MRP1 drug-resistance reversers in H69AR cells – cell-based, doxorubicin co-treatment, pilot screen (AID 601;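 active = viability loss from added drug above about 55%, and viability with drug at most 40%, in both replicates, limit read from the data, passing the limit was not always enough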); conditions: CellTiter-Glo, 72 h, at 10 µM; for differential viability (reversal): stronger effect = higher value
[7] = yeast transport mutant growth inhibition pilot in 384-well plates, post-Golgi transport modulator project (AID 636; in the data active = inhibition above about 31%); conditions: absorbance 615 nm, about 18 h, stronger effect = higher value
[8] = growth suppression of yeast trafficking mutant, preliminary HTS, modulators of trafficking downstream of Golgi apparatus project, 1536-format plate, OD 615 nm (AID 637; in the data active = inhibition above about 30%); conditions: yeast transport mutant growth, absorbance 615 nm, 18 h; stronger effect = higher value
[9] = S. cerevisiae growth inhibition in permissive medium (OD615), pilot counter-assay for S. cerevisiae lifespan shortening project, permissive growth control (AID 705;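 active = growth inhibition above 25% in both replicates, a cutoff set 3 SD above the mean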); conditions: OD615, 24 h, at 10 µM, stronger effect = higher value
[10] = S. cerevisiae growth inhibition in restrictive medium, OD615, pilot screen, restrictive growth control, yeast lifespan reduction project (AID 706;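 active = growth inhibition above a set limit, 3 SD over mean compound inhibition, in both replicates, cut at about 43% in these data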;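 also: modified DeaD lifespan yeast strain shifted to restrictive glucose medium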); conditions: OD615, 48 h, at 10 µM, stronger effect = higher value
[11] = doxorubicin toxicity protection in MRP-1 cells – H69AR cells, CellTiter-Glo, duplicate, MRP-1 activator project, pilot screen (AID 807;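 active = viability increase at or above a cutoff of the median across tested compounds plus 3 SD, cut at about 8.5% in these data, passing the limit was not always enough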;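 also: compound pretreatment 18-22 h then 72 h combined with doxorubicin; 0% = doxorubicin alone and 100% = vehicle without doxorubicin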); conditions: H69AR viability with doxorubicin, CellTiter-Glo luminescence; at 10 µM; stronger effect = higher value
[12] = viability of HCT116 without oncogenic beta-catenin – human colon tumor cells, pilot screen (AID 823;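 active = cell viability at or below a set limit in both duplicate runs, the limit being the all-compound median minus 4 SD, cut at about 23% in these data, passing the limit was not always enough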;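 also: 0% = wells killed by 20 µM Hyamine and 100% = untreated DMSO cell wells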); conditions: HCT116 beta-catenin knockout viability, CellTiter-Glo, 60 h; at 10 µM; stronger effect = lower value
[13] = viability of PTEN-null HCT116 cells – cell-based, HCT116 clonal line, CellTiter-Glo, pilot screen (AID 824;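 active = viability at or below 27.92% in each of two runs, the all-compound median minus 4 SD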;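 also: 0% = 20 µM Hyamine control and 100% = vehicle cell control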); conditions: HCT116 PTEN-deleted viability, 60 h, at 10 µM, stronger effect = lower value
[14] = RAM signaling pathway blockade in yeast – S. cerevisiae, Pdr1DBD-CYC8 efflux-inhibited sensitized strain, primary screen (AID 1298;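 active = RAM network inhibition above 8.4% in each of two replicates, 3 SD over the compound average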;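 also: 0% = DMSO untreated cells without growth and 100% = 10 µM 1-NA-PP1 full growth; higher means more yeast growth rescued from 5-FOA killing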); conditions: S. cerevisiae cbk1-as DSE1-URA3 strain, 5-FOA growth OD615, 2 d; at 50 µM; stronger effect = higher value
[15] = RAM pathway blockade in budding yeast – dse1pr::URA3 reporter, 5-FOA selection, pilot screen (AID 869;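 active = inhibition over a set limit, the all-compound mean plus 3 SD, in both replicate runs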;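 also: 0% = DMSO wells with no growth and 100% = 10 µM 1-NA-PP1 with full growth; RAM network block rescues cells from 5-FOA so hits raise OD615 growth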); conditions: S. cerevisiae dse1pr::URA3 5-FOA growth, OD615, 2 d; at 10 µM; stronger effect = higher value; strain carries analog-sensitive mutant Cbk1 kinase
[16] = H69AR cells + 2 uM doxorubicin, measured here: viability with 2 uM doxorubicin, stronger effect = lower value
[17] = H69AR cells, compound alone cytotoxicity

Row | SMILES | viability [1] [%] | Her2 level [2] | viability [3] | viability [4] | viability [5] | differential viability (reversal) ([6]; H69AR cells + 2 uM doxorubicin) | viability [6, 16] [%] | viability [6, 17] [%] | inhibition [7] | inhibition [8] | growth inhibition [9] | growth inhibition [10] | viability increase [11] | viability [12] | viability [13] | RAM network inhibition [14] | inhibition [15]
1 | CCc1ccc(N(CC(=O)NC2CCCC2)S(=O)(=O)c2c(C)noc2C)cc1 | 102 | 110% (inactive) | 102% (inactive) | 101% (inactive) | 84% (inactive) | 3.79% (inactive) | 80.2 | 84 | -4.4% (inactive) | -0.83% (inactive) | -3.32% (inactive) | 3.27% (inactive) | -1.49% (inactive) | 92.3% (inactive) | 93.8% (inactive) | 2.82% (inactive) | –
2 | COc1ccc(N2Cc3ccccc3C2)cc1Cl | 118 | 114% (inactive) | 118% (inactive) | 81.9% (inactive) | 89.9% (inactive) | -4.19% (inactive) | 94 | 89.9 | -4.27% (inactive) | -9.17% (inactive) | -2.97% (inactive) | -10.6% (inactive) | 0.04% (inactive) | 94% (inactive) | 87.7% (inactive) | 7.11% (inactive) | –
3 | O=C(Cn1nc(Cc2ccncc2)c2ccccc2c1=O)N1CCc2ccccc2C1 | 83 | 100% (inactive) | 83% (inactive) | 95.3% (inactive) | 96.5% (inactive) | 5.38% (inactive) | 91.1 | 96.5 | -0.27% (inactive) | -3.77% (inactive) | -1.69% (inactive) | 3.79% (inactive) | -2.78% (inactive) | 103% (inactive) | 103% (inactive) | 3% (inactive) | 1.33% (inactive)
4 | COc1ccc(NC(=O)CSc2nnc(Cc3cccn3C)n2-c2ccc(F)cc2)cc1 | 96 | 112% (inactive) | 96% (inactive) | 94.4% (inactive) | 94.8% (inactive) | -14.7% (inactive) | 110 | 94.8 | -2.27% (inactive) | -6.5% (inactive) | 4.66% (inactive) | 11.6% (inactive) | -2.27% (inactive) | 88.8% (inactive) | 86% (inactive) | 8.6% (inactive) | 2.56% (inactive)
5 | c1nc(NCC2CCCO2)c2[nH]cnc2n1 (stereo not given) | 83.5 | 91.5% (inactive) | 83.5% (inactive) | 93.4% (inactive) | 91.1% (inactive) | 7.82% (inactive) | 83.3 | 91.1 | -1.84% (inactive) | 4% (inactive) | -10% (inactive) | -5.46% (inactive) | 0.98% (inactive) | 100% (inactive) | 99.7% (inactive) | 1.7% (inactive) | 1.3% (inactive)
6 | CC(=O)C1=C(N2CCCCC2)CCC1=O | 86 | 101% (inactive) | 86% (inactive) | 109% (inactive) | 98.3% (inactive) | 11.5% (inactive) | 86.8 | 98.3 | -5.81% (inactive) | 5.33% (inactive) | 2.54% (inactive) | 4.54% (inactive) | -2.01% (inactive) | 94.5% (inactive) | 94.7% (inactive) | 0.55% (inactive) | –
7 | CCCCC(NS(=O)(=O)c1ccc(OC)cc1)C(=O)O (stereo not given) | 110 | 108% (inactive) | 110% (inactive) | 101% (inactive) | 98.4% (inactive) | 4.5% (inactive) | 93.9 | 98.4 | -0.39% (inactive) | -4.17% (inactive) | -19.3% (inactive) | -7.24% (inactive) | 0.29% (inactive) | 99.1% (inactive) | 97.1% (inactive) | 3.29% (inactive) | 1.7% (inactive)
8 | O=C(NC1CCCc2ccccc21)c1ccc(CNc2c(N3CCOCC3)c(=O)c2=O)cc1 (stereo not given) | 86.5 | 100% (inactive) | 86.5% (inactive) | 95.5% (inactive) | 91.7% (inactive) | 14.2% (inactive) | 77.5 | 91.7 | 1.79% (inactive) | 2.67% (inactive) | -3.71% (inactive) | -2.73% (inactive) | -3.89% (inactive) | 89.1% (inactive) | 59.3% (inactive) | 6.53% (inactive) | –
9 | CC(=O)NCCc1nc2ccccc2[nH]1 | 94 | 104% (inactive) | 94% (inactive) | 91.9% (inactive) | 93.7% (inactive) | -1% (inactive) | 94.7 | 93.7 | -5.2% (inactive) | -2.33% (inactive) | -3.03% (inactive) | 6.51% (inactive) | -0.62% (inactive) | 107% (inactive) | 97% (inactive) | 2.3% (inactive) | -0.365% (inactive)
10 | COC(=O)Cn1c(=NC(=O)CSCC(=O)Nc2cc(C)on2)sc2ccccc21 | 89 | 90% (inactive) | 89% (inactive) | 90.4% (inactive) | 88.5% (inactive) | 3% (inactive) | 85.5 | 88.5 | -5.07% (inactive) | -3.5% (inactive) | -6.84% (inactive) | -19.8% (inactive) | -0.92% (inactive) | 99.3% (inactive) | 96.9% (inactive) | 7.51% (inactive) | –
11 | CCOC(=O)C(CC)n1nc(C)n2c(cc3sccc32)c1=O (stereo not given) | 114 | 102% (inactive) | 114% (inactive) | 110% (inactive) | 85.1% (inactive) | 0.895% (inactive) | 84.2 | 85.1 | -5.87% (inactive) | 1% (inactive) | -5.97% (inactive) | 1.69% (inactive) | -2.34% (inactive) | 99.8% (inactive) | 95.2% (inactive) | 2.14% (inactive) | -1.04% (inactive)
12 | COc1ccccc1N1CCN(C(=O)N2CCOCC2)CC1 | 107 | 87% (inactive) | 107% (inactive) | 86.9% (inactive) | 73.8% (inactive) | -9.12% (inactive) | 82.9 | 73.8 | -1.95% (inactive) | -5.57% (inactive) | -17.3% (inactive) | -6.65% (inactive) | -1.74% (inactive) | 95.9% (inactive) | 96.8% (inactive) | 0.62% (inactive) | 1.06% (inactive)
13 | CC(=O)N1c2c(cc(Br)cc2S(=O)(=O)NCC2COc3ccccc3O2)CC1C (stereo not given) | 97.5 | 85% (inactive) | 97.5% (inactive) | 88.9% (inactive) | 81.7% (inactive) | -2.64% (inactive) | 84.3 | 81.7 | -5.34% (inactive) | -2.06% (inactive) | -0.935% (inactive) | 8.23% (inactive) | 0.21% (inactive) | 83.2% (inactive) | 81% (inactive) | 0.61% (inactive) | 0.495% (inactive)
14 | CC1(C)C(c2ccccc2)=NC(c2ccccc2)N1O (stereo not given) | 86.5 | 82% (inactive) | 86.5% (inactive) | 98% (inactive) | 91.4% (inactive) | 8.36% (inactive) | 83 | 91.4 | -0.78% (inactive) | -9% (inactive) | -0.065% (inactive) | -4.8% (inactive) | -1.73% (inactive) | 95.6% (inactive) | 96.5% (inactive) | 3.18% (inactive) | 0.165% (inactive)
15 | Cc1occc1C(=O)N1CCN(Cc2ccccc2)CC1 | 85.5 | 89% (inactive) | 85.5% (inactive) | 98.1% (inactive) | 89.3% (inactive) | 3.23% (inactive) | 86 | 89.3 | 0.26% (inactive) | -5.5% (inactive) | -0.31% (inactive) | -15.5% (inactive) | -1.95% (inactive) | 94.7% (inactive) | 97.6% (inactive) | 2.68% (inactive) | –
16 | N#CCCN(Cc1cccnc1)C(=O)Nc1ccc(Cl)c(Cl)c1 | 118 | 94% (inactive) | 118% (inactive) | 94.6% (inactive) | 91.2% (inactive) | 9.8% (inactive) | 81.4 | 91.2 | 0.13% (inactive) | 3.28% (inactive) | -13.1% (inactive) | -14.9% (inactive) | 0.83% (inactive) | 95.3% (inactive) | 102% (inactive) | 4.53% (inactive) | 0.065% (inactive)
17 | O=C1c2ccccc2C(Nc2ccc3c(c2)OCO3)N1Cc1ccc2c(c1)OCO2 (stereo not given) | 86 | 81.5% (inactive) | 86% (inactive) | 50% (inactive) | 83.4% (inactive) | -3.75% (inactive) | 87.1 | 83.4 | -0.27% (inactive) | 1.83% (inactive) | -0.885% (inactive) | -1.48% (inactive) | -0.78% (inactive) | 76.8% (inactive) | 70.1% (inactive) | 4.17% (inactive) | 1.67% (inactive)
18 | Nc1nc2n(n1)C(c1cccc(Br)c1)CC(c1ccc(F)cc1)N2 (stereo not given) | 85 | 109% (inactive) | 85% (inactive) | 98.8% (inactive) | 111% (inactive) | -6.81% (inactive) | 117 | 111 | -1.03% (inactive) | -6.5% (inactive) | 2.49% (inactive) | 11.9% (inactive) | 0.72% (inactive) | 89.3% (inactive) | 89.3% (inactive) | 2.61% (inactive) | 0.875% (inactive)
